Over roughly 33,000 sequences, “E-score (-0.5 to 0.5)” has its median near -8e-05; the highest 2% begin near 0.23. Only a selection was taken, and the highest values are over-represented in it overall.
Biological target: T1, Nrg2 (UniProt P38082)
T1 sequence: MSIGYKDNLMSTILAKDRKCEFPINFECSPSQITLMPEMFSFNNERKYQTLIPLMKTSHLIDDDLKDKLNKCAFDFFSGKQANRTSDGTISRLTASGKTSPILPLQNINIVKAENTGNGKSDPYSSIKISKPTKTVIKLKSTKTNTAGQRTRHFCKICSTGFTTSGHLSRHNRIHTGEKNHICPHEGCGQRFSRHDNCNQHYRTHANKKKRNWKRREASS
Assay: PBM E-score (8-mer binding enrichment) (E-score (-0.5 to 0.5)); higher = stronger / more preferred TF binding
Details: protein concentration: 100 nM; construct: GST-full length
Outline: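 PURExpress in vitro transcription/translation supplied GST-tagged yeast transcription factors, either full-length or DNA-binding domain. Applied at about 100-200 nM to universal all-10-mer Agilent arrays double-stranded by primer extension, the bound protein was detected with fluorescent anti-GST. E-scores, modified Wilcoxon-Mann-Whitney statistics, were given by the Universal PBM Analysis Suite to ungapped eight-base words pooled with their reverse complements after masliner normalisation.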

| Sequence | PBM E-score |
| --- | --- |
| ATATAACG | 0.243 |
| CTGAGACA | 0.0347 |
| ACTACCTG | 0.0949 |
| AATCGGAG | 0.105 |
| GGCTGCCA | -0.173 |
| ACTGTTTA | -0.0842 |
| AACCGCCG | -0.0452 |
| AACCCGAA | 0.0237 |
| AATCGTGT | 0.164 |
| ATATAGTG | 0.241 |
| AACGGCGA | 0.303 |
| ATCGAGGG | 0.12 |
| GAGACCAA | 0.241 |
| CAGCGCGC | 0.21 |
| CCCTGCAA | 0.162 |
| ACCGCATC | 0.159 |
| TCAATGCA | -0.183 |
| TAGTATGA | 0.26 |
| ACAGCGAT | -0.201 |
| AGGGACAA | 0.228 |
| CTGATGAA | 0.0121 |
| AGATTACG | 0.121 |

| Sequence | PBM E-score |
| --- | --- |
| GATCCGAA | 0.243 |
| GGGGCCCC | 0.267 |
| AGGCAAGA | -0.0756 |
| CGCATGCA | 0.246 |
| GGCTGTTA | -0.00387 |
| CTAAATGA | 0.0289 |
| AGGTACTA | 0.0762 |
| GCGAAACA | 0.0688 |
| ACGCGCGC | 0.279 |
| AAATTGTT | 0.0684 |
| ACGGAAAC | -0.0771 |
| ATCCCCAC | 0.247 |
| CACTGAGG | -0.124 |
| CGTTCTCA | -0.0327 |
| CAGGTCTA | -0.0487 |
| TCCAGCAA | -0.151 |
| TGTGAACA | -0.0105 |
| AAATATTG | 0.204 |
| ACCCTTAA | 0.152 |
| ACAATACT | 0.241 |
| CTATCGAC | -0.166 |
| ATAAACCC | 0.307 |

| Sequence | PBM E-score |
| --- | --- |
| GGCGTCGA | 0.148 |
| ATAGGGGG | -0.364 |
| AACATATT | 0.0545 |
| CGCGACGA | 0.176 |
| CCCAGTCG | -0.143 |
| ACCGTTCA | -0.164 |
| CGCGGATC | 0.037 |
| ATTCCACG | 0.0249 |
| AGAGTTAG | -0.0429 |
| CGCTTACG | -0.284 |
| CTAAGAGA | -0.0214 |
| GGTAACGA | -0.00769 |
| GTAAGCCA | -0.113 |
| CAAGTTGG | 0.225 |
| CATGGCCC | -0.066 |
| GGTGCAAC | -0.13 |
| CTGGAATA | 0.193 |
| AAAAGGGC | 0.12 |
| AAAGTCTA | -0.0546 |
| AGCTACTA | 0.0519 |
| CGAGCGAC | -0.0894 |
| ATTCGTCC | 0.27 |

| Sequence | PBM E-score |
| --- | --- |
| ATCCAACG | -0.165 |
| GAGAAAGC | 0.0912 |
| GACAATAC | 0.232 |
| ATTGCAAG | 0.137 |
| AAGGGCCA | -0.0108 |
| ACCGATAC | -0.00076 |
| ACAGGGCA | 0.195 |
| ACCCTCCC | 0.255 |
| GCGCGCCC | 0.0648 |
| GCAACAGA | 0.0125 |
| CTCTCTTA | -0.0805 |
| AATGTTGA | -0.019 |
| TGTTGCAA | 0.268 |
| ATAATACG | 0.18 |
| ATTTAGTA | 0.274 |
| AGCGTTAT | -0.0753 |
| ATTTTCCC | 0.124 |
| GACTGGGA | -0.0261 |
| CTCGATAA | 0.041 |
| CTGAGAAC | 0.0907 |
| GCCTGAAC | -0.211 |
| CAGCGCCG | -0.09 |

| Sequence | PBM E-score |
| --- | --- |
| ACGAATAG | 0.0297 |
| ATTTCCCG | 0.264 |
| AACTTTGG | -0.0393 |
| AGATACTA | 0.0761 |
| GAGGTCCA | -0.0725 |
| AACCCCGG | 0.0231 |
| GCTCCAAA | -0.202 |
| AGCTACAC | 0.0938 |
| CTTGCAAA | 0.232 |
| ACGCTAGG | -0.266 |
| AATTCAGA | 0.0972 |
| ATCAGATG | -0.0502 |
| TATGTTAA | -0.127 |
| CTTTAGTA | -0.00347 |
| ACAAGCGC | 0.0708 |
| AAGGACCT | 0.0061 |
| ATAATCAT | 0.235 |
| CTCGGAAA | -0.0457 |
| TCAAATGA | -0.0989 |

Source: the supplement of paper PMC3334620
